SMILES strings stand for the structures. Records with an inconclusive call do not appear. A number with no mark means an inactive call. Activity calls are given as the source filed them. Calls come from the whole dose curve; as a rule, active = well fitted inhibition curve with a large enough effect; inconclusive = small, poorly fitted or top-dose-only effect; inactive = no such curve, though single readings can be large or run the other way.
% is set by controls: 0 for no effect and ±100 for the full control effect; potency is the fitted concentration of half-maximal effect.

The nature of this test: HTS Assay for Allosteric Antagonists of the Human D2 Dopamine Receptor: Hit Validation in HTRF (AID 624455).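 Note: stable D1 dopamine receptor cell line scored for blocking the D1 response.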 Particulars: Cells stably expressing D1 dopamine receptor, inhibition mode; series mostly up to 46.1 µM; activity, negative = inhibition: at the top concentration. The essentials: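 Inhibition of the D1-mediated response was measured by HTRF. Cells used were a line stably expressing the D1 dopamine receptor.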
On to `COC(=O)[C@@H](N)CCCN=C(N)N[N+](=O)[O-]`, for which the “activity, negative = inhibition” value is -0.66%.
For the compound `C=CCN1CC[C@]23CCCCC2[C@H]1Cc1ccc(O)cc13` (stereo partly specified), the “activity, negative = inhibition” value was -7.12%.
For the compound `NC(CCP(=O)(O)O)C(=O)O` (stereo unspecified), the “activity, negative = inhibition” value is 5.08%.
As for `CC[C@@]1(O)C(=O)OCc2c1cc1n(c2=O)Cc2cc3ccccc3nc2-1`, the “activity, negative = inhibition” value was -1.39%.
Regarding `CNCCc1c[nH]c2ccc(O)cc12`, the “activity, negative = inhibition” value was -16.5%.
The same measure, in the same setting: as for `C[C@]12CCC3C(CC[C@H]4C[C@H](O)CC[C@]34C)C1CC[C@@H]2C(=O)CO` (stereo partly specified), the figure is 4.26%; as for `C/C=C(/C)C(=O)O[C@H]1C(C)=C2[C@H]([C@@H]1OC(=O)CCCCCCC)[C@@](C)(OC(C)=O)C[C@H](OC(=O)CCC)[C@@]1(O)[C@H]2OC(=O)[C@@]1(C)O`, -6.29%; as for `CCCCc1ccc(C(=O)O)nc1`, -1.46%.
Still for that read-out and setting: as for `CC(=O)NCCc1c[nH]c2ccccc12`, the figure is -1.04%; as for `O=C(O)[C@@H]1CCN1`, -2.72%; as for `c1ccc2sc(C3(N4CCCCC4)CCCCC3)cc2c1`, -4.21%.
Turning to `CC(Cc1ccc(O)cc1)NCC(O)c1cc(O)cc(O)c1` (stereo unspecified), the “activity, negative = inhibition” value is -16.3%.
Still for that read-out and setting: the value for `O=C(O)Cc1cnc[nH]1` was -1.75%; that for `CN1C2CCC1CC(OC(=O)c1cc(Cl)cc(Cl)c1)C2` (stereo unspecified) was -2.41%; that for `Oc1ccc2c3c1O[C@H]1c4[nH]c5c(c4C[C@@]4(O)[C@@H](C2)N(CC2CC2)CC[C@]314)C[C@@]1(O)[C@H]2Cc3ccc(O)c4c3[C@@]1(CCN2CC1CC1)[C@H]5O4` was 0.0236%.
The same measure, in the same setting: the value for `CCCN1CCO[C@@H]2c3cc(O)ccc3OC[C@H]21` was -19%; that for `S=C(NC1CCCCC1)N1CCC(c2cnc[nH]2)CC1` was 0.201%; that for `NCc1cc(=O)[nH]o1` was -12.9%.
On the same count and under the same terms, as for `C[C@@H]1O[C@H](C[N+](C)(C)C)C[C@H]1O`, the figure is 0.708%.
As for `CC(C)Oc1cccnc1N(C)C1CCN(Cc2ccccc2)CC1`, the “activity, negative = inhibition” value was 10.4%.
For the compound `CC[C@@H](C(N)=O)N1CCCC1=O`, the “activity, negative = inhibition” value is 0.696%.
Take `NC1CCc2cc(O)c(O)cc2C1` (stereo unspecified): the Potency is 16.4 nM (active).
`O=C1CCCN1CC#CCN1CCCC1`: the “activity, negative = inhibition” value was 0.141%.
On the same count and under the same terms, as for `O=C(N[C@H]1CN2CCC1CC2)c1ccc(Cl)cc1`, the figure is 5.07%.
Still for that read-out and setting: as for `NC(=O)CN1CC(O)CC1=O` (stereo unspecified), the figure is 2.98%.
The same measure, in the same setting: the value for `c1ccc(CCCN2CCN(CCOC(c3ccccc3)c3ccccc3)CC2)cc1` was 5.28%; that for `NC(N)=NOCCC(N)C(=O)O` (stereo unspecified) was 3.37%.
With `NC(=NCCC[C@H](N)C(=O)O)N[N+](=O)[O-]`, the “activity, negative = inhibition” value is -1.26%.
Consider `C#CCOC(=O)C1=CCCN(C)C1`, for which the “activity, negative = inhibition” value was 1.25%.
As to `C[N+]1(C)C2CCC1CC(OC(=O)C(CO)c1ccccc1)C2` (stereo unspecified), the Potency result was “inactive”.
With `C[C@@H](N)Cc1cnc[nH]1`, the “activity, negative = inhibition” value was 4.01%.
